IMPase inh = membrane-permeable compound that blocks inositol monophosphatase; inhibition (IP1 accumulation), % at 46.1 µM; 120,000 tested, under 10 active; AID 901; CHO-M1 cells, IP1 accumulation, HTRF TR-FRET ratio; active = well fitted curve in the direction sought with a large enough effect in the signal ratio, not every such curve was filed as active; inconclusive = small, poorly fitted or top-dose-only effect, or a change in a side signal; inactive = no such curve, though single readings can be large or run the other way; the % refers to the signal ratio;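 note: cells stimulated with carbachol in lithium chloride buffer; higher means more IMPase inhibition seen as more IP1 and lower FRET ratio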
Target sequence (P97697 whole entry, looked up): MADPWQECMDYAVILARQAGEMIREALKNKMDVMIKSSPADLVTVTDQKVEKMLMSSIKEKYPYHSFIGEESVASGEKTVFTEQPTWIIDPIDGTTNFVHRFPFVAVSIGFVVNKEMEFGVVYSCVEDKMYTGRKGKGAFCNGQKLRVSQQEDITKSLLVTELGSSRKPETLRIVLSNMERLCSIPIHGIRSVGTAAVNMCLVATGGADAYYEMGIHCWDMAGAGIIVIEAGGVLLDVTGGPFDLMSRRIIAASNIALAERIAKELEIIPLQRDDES
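CHO-M1, 2000 cells/well, cultured 16–30 h; cpd up to 46 uM; carbachol (50 uM solution, stimulation buffer w/ 50 mM LiCl, pH 7.4), 30 min 37C; IP-One TR-FRET, 10 min RT; Ex 320/Em 665, 620; Hill-fit AC50.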
ALDH1A1 block = blocks purified human ALDH1A1 activity; P00352; Purified ALDH1A1, NADH fluorescence, propionaldehyde substrate; Potency, µM (titrated, usually from 75.3 µM), most hits filed as inhibitors; hit rate 7.3% among 220,000; active = well fitted inhibition curve with a large enough effect, not every such curve was filed as active; inconclusive = small, poorly fitted or top-dose-only effect, or another doubt; inactive = no such curve, though single readings can be large or run the other way
HttQ103 aggreg = inhibitors of mutant huntingtin aggregate formation in PC12 cells; PC12 HttQ103-GFP aggregates, Acumen cytometry, 40 h; Potency, µM (series often up to 46.1 µM), hits mostly inhibitors; hit rate 1.1% among 220,000; AID 1688; note: nearly all actives have a fitted effect of over 60% in size
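PC12 cells with ecdysone-inducible HTT exon1 Q103-GFP, induced by 100 nM tebufenozide, given compounds in a concentration series. GFP aggregates (1–25 um, 6 SD above background) counted in lysates by laser-scanning cytometry, 488 nm excitation.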
IMPase Li inh = membrane-permeable IMPase blocker, potentiated with lithium; Potency, µM (top dose mostly 59.4 µM), hits mostly inhibitors; AID 1457; hit rate 0.35% among 210,000; CHO-M1 cells, IP1 TR-FRET (IP-One), carbachol + lithium;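 note: IP1 builds up when IMPase is blocked and the TR-FRET signal falls; nearly all actives have a fitted effect of over 50% in size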
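Concentration–response in CHO-M1 cells, lithium-potentiated; 30 min at 37C. IP1 detected by competitive TR-FRET after 10 min lysis at RT. Hill-fitted AC50.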
HPGD block = inhibitors of human 15-hydroxyprostaglandin dehydrogenase (HPGD); Potency, µM, hits mostly inhibitors; hit rate 4.3% among 150,000; P15428; purified HPGD, NADH fluorescence kinetic, PGE2 substrate; active = well fitted inhibition curve with a large enough effect, not every such curve was filed as active; inconclusive = small, poorly fitted or top-dose-only effect, or another doubt; inactive = no such curve, though single readings can be large or run the other way
Target sequence (P15428 whole entry, looked up): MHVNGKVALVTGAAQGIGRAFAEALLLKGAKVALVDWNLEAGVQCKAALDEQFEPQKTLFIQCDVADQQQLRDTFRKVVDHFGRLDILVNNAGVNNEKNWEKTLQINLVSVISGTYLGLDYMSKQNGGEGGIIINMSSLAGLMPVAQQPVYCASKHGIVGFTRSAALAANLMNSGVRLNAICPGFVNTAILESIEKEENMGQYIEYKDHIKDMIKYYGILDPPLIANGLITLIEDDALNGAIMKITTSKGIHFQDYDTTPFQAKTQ
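20 nM HPGD preincubated 15 min at room temperature with compound in 50 mM Tris-HCl pH 8, 0.01% Tween 20. Started with 1 mM NAD+ and 30 uM prostaglandin E2; NADH fluorescence (360/450 nm) read 5 times over 30-s intervals, last minus first.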
HTT cytoprotect = cytoprotection in Huntington HTT-Q103 PC12 cell model; PC12 HTT-Q103 induced, cytoprotection, ATP luminescence, 40 h; Potency, µM (doses to about 56.4 µM), most hits filed as activators; hit rate 0.14% among 230,000; AID 1471; note: nearly all actives have a fitted effect of over 45% in size
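Compounds added alongside 100 nM tebufenozide, which induces toxic Q103 huntingtin exon 1-GFP in stable PC12 cells; surviving cells quantified by luminescent ATP measurement. Medium: phenol red-free DMEM, 5% equine and 5% calf serum.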
Large screens that a line does not name were inactive; ! = a repeat was not active. The list is not random: actives were taken first. Their share in the collection is about 9.4%. Unless noted, calls come from the whole dose curve; as a rule, active = well fitted curve in the direction sought with a large enough effect; inconclusive = small, poorly fitted or top-dose-only effect, or another doubt; inactive = no such curve, though single readings can be large; an effect the other way counts as inactive or inconclusive.

CCOc1ccc(-c2nn(-c3ccccc3)cc2C2NC(=O)NC(C)=C2C(=O)OC(C)C)cc1C (centres undefined)	none (no result: ALDH1A1 block, HttQ103 aggreg, IMPase Li inh, HPGD block, HTT cytoprotect)
COc1ccc(-n2c(=O)c(C)nc3cnc(Oc4ccccc4)nc32)cc1	ALDH1A1 block 2.51µM (no result: IMPase inh, HttQ103 aggreg)
COc1ccc(-n2c(Cc3cccn3C)nnc2SCC(=O)Nc2ccccc2)cc1	ALDH1A1 block 14.1µM
Cc1ccc(-n2c(Cc3cccn3C)nnc2SCC(=O)Nc2ccc3c(c2)OCO3)cc1	ALDH1A1 block inconclusive, HttQ103 aggreg inconclusive
CCCCCCCCNC(C)C(O)c1ccc(SC(C)C)cc1 (centres undefined)	ALDH1A1 block 7.9µM!, HttQ103 aggreg inconclusive (no result: IMPase inh)
Cc1[nH][nH]c(=O)c1[C@@H](c1ccccc1[N+](=O)[O-])C(C#N)C#N	ALDH1A1 block 25µM (no result: IMPase inh, IMPase Li inh, HPGD block)
Cc1ccc(Cn2nnc3c(=O)n(Cc4cc(C)ccc4C)cnc32)cc1	HPGD block 4µM
CC1CCN(S(=O)(=O)c2ccc3c(c2)oc(=O)n3CC(=O)NCc2ccc3c(c2)OCO3)CC1	HttQ103 aggreg 8.9µM
O=C(/C=C/c1cccc(OCc2ccccc2)c1)c1cccnc1	ALDH1A1 block inconclusive
COc1cccc(C(=O)N2CCN(C(=O)c3cccc(F)c3)CC2)c1	ALDH1A1 block inconclusive
COc1ccc(Oc2ncc3nc(-c4cc(F)cc(F)c4)c(=O)n(CCC#N)c3n2)cc1	ALDH1A1 block inconclusive, HPGD block inconclusive (no result: IMPase inh, HttQ103 aggreg)
CC1CC(C)(C)NC(C)c2ccccc21 (centres undefined)	none (no result: IMPase Li inh, HPGD block)
N=c1ccn2c(n1)O[C@@H]1[C@H](O)[C@H](CO)O[C@@H]12	none (no result: HttQ103 aggreg)
Cn1cccc1Cc1nnc(SCC(=O)Nc2ccc(Cl)cc2)n1-c1ccc(F)cc1	ALDH1A1 block inconclusive
CCOc1ccc(/C=C/c2c([N+](=O)[O-])c(=O)n(C)c(=O)n2C)cc1	HTT cytoprotect 7.9µM (no result: IMPase inh, HPGD block)
Cc1ccc([C@@]2(C)CC/C(=N/N=C3\CC[C@](C)(c4ccc(C)c(C)c4)c4cc(C)c(C)cc43)c3cc(C)c(C)cc32)cc1C	none (no result: IMPase inh, HttQ103 aggreg)
CO[C@@H]1/C=C\CC(=O)N2CCC[C@@H]2C(=O)OC[C@H](C)C(=O)OC[C@H]1C	none (no result: IMPase inh, HttQ103 aggreg, IMPase Li inh, HPGD block)
CSC1=C(C#N)C(=O)NC(c2ccccc2O)S1 (centres undefined)	none (no result: IMPase inh, ALDH1A1 block, IMPase Li inh, HPGD block)
O=C(NC(=S)NNC(=O)c1ccccc1[N+](=O)[O-])c1ccccc1	ALDH1A1 block 10µM, HPGD block 32µM
C=CC[C@@H]1C=C[C@H](ON=C(C)C)[C@H](CO)O1	none (no result: IMPase inh, HttQ103 aggreg, IMPase Li inh, HPGD block)
CCCOC(=O)c1ccc(NC(=O)CSC2=Nc3ccccc3C3CC=NN23)cc1 (centres undefined)	ALDH1A1 block 31.6µM, HPGD block inconclusive
CCCSC1=C(C#N)C(c2ccc(Cl)cc2Cl)CC(=O)N1 (centres undefined)	ALDH1A1 block 20µM, HPGD block 32µM
Cc1nn(-c2ccccc2)c(C)c1C(=O)OCC(=O)NCc1ccco1	ALDH1A1 block 22µM
O=C(NCC(c1cccnc1)N1CCOCC1)Nc1ccccc1 (centres undefined)	IMPase inh inconclusive
CCOc1ccc(-c2nnc3sc(COc4ccccc4)nn23)cc1	IMPase inh inconclusive
Nc1ncnc2c1ncn2[C@@H]1O[C@H](C(=O)NC2CC2)[C@H](O)[C@H]1O	none (no result: IMPase inh, HttQ103 aggreg, HTT cytoprotect)
O=C(NCCC[N+]1=CC=N[C@H]1c1ccccc1)N1CCCc2nc(-c3ccc(Br)cc3)ccc21	none (no result: IMPase inh, HttQ103 aggreg, IMPase Li inh, HPGD block)
O=C(Nc1ccc2c(c1)OCCO2)C1CCN(c2nnnn2-c2ccccc2)CC1	ALDH1A1 block 3.5µM
CCC(C)(C)c1ccc(OCCCC[n+]2ccc(C)cc2)c(C(C)(C)CC)c1	HttQ103 aggreg 17.8µM (no result: IMPase inh, HPGD block)
CCc1ccc(C2CC(=O)NC(SCC(=O)OC(C)C)=C2C#N)cc1 (centres undefined)	none
Nc1ccc(F)cc1F	ALDH1A1 block inconclusive (no result: IMPase inh, HttQ103 aggreg)
COCCN(C(=O)Cc1cccs1)c1nnc(-c2ccncc2)s1	ALDH1A1 block 13µM
N#CC(c1cccc(Cl)c1)c1ccc2c(C(F)(F)F)cc(C(F)(F)F)nc2n1 (centres undefined)	IMPase inh inconclusive, ALDH1A1 block inconclusive, HttQ103 aggreg 0.891µM
C=CCCC/C=C(/C)C(OCc1ccc(OC)cc1)C(CC/C=C(\C)C(N)=O)OC (centres undefined)	ALDH1A1 block inconclusive (no result: IMPase inh, HttQ103 aggreg, IMPase Li inh, HPGD block)
C/C(=N\O)C(=O)C(CN1CCCCC1)CN1CCCCC1	ALDH1A1 block 1.6µM, HPGD block inconclusive
